Results taken from PubChem BioAssay AID1212 (NMMLSC, 2008).
A number with no mark means an inactive call. Activity calls are given as the source filed them.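 How the source made its calls: active means blocks over 60% of fluorescent estradiol binding at 10 µM; inactive means the rest.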

Each compound was assayed against G-protein coupled estrogen receptor 1 (Homo sapiens) (UniProt Q99527) (assay: displacement of E2-Alexa633 from GPER – cell-based, Cos7 GPR30-GFP, flow cytometry, 10 µM, primary screen (AID 1212)). Conditions: fluorescent estrogen competition, at 10 µM; stronger effect = higher value.

SMILES	inhibition	outcome
COC(=O)c1ccc(OCc2c(C)noc2C)cc1	61% (active)	–
CC1CCN(Cc2c(O)ccc3c4c(c(=O)oc23)CCC4)CC1	–	inactive
CC1(C)CC(=O)c2cn(-c3ccc(Cl)cc3)c(=N)c(C#N)c2C1	–	inactive
CC1=CC(C)C2(CO)COC(c3ccccc3O)C1C2C (configuration not stated)	–	inactive
CC(=O)c1ccc2c(c1)C1C=CCC1C(c1cccc([N+](=O)[O-])c1)N2 (configuration not stated)	64% (active)	–
CC(=O)Oc1ccc(C2Nc3c(C(=O)O)ccc([N+](=O)[O-])c3C3C=CCC32)cc1 (configuration not stated)	99% (active)	–
COc1cc([C@@H]2Nc3ccc(S(=O)(=O)Nc4ccccc4F)cc3[C@@H]3C=CC[C@@H]32)cc(OC)c1OC	17%	–
COc1ccc(NS(=O)(=O)c2ccc3c(c2)[C@H]2C=CC[C@H]2[C@@H](c2ccc(F)cc2)N3)cc1	56%	–
CCCOc1cc2oc(=O)c3c(c2cc1CC)CCCC3	–	inactive
C=C1c2ccc(OC)cc2NC(=O)N1c1ccccc1	–	inactive
Cc1c(Cc2ccccc2)c(=O)n2c([nH]c3ccccc32)c1C#N	8%	–
COc1cc2c(c([N+](=O)[O-])c1)NC(c1ccc(Br)cc1)C1CC=CC21 (configuration not stated)	–	inactive
CC1(C)Cc2[nH]c3ccccc3c2C(C)(C)N1	–	inactive
CCOC(=O)COc1cc2oc(=O)c3c(c2cc1CC)CCCC3	–	inactive
CCCOc1cc(OCCC)c2c3c(c(=O)oc2c1)CCCC3	–	inactive
Cc1cc(C(C)CO)cc(C(C)(C)C)c1O (configuration not stated)	–	inactive
O=C1CC(c2ccncc2)c2cc3c(cc2N1)OCCO3 (configuration not stated)	1%	–
